Out of some 370,000 compounds screened, about 3,100 (0.84%) were called active. Rule as the data show it: active = inhibition above about 9.5%; inactive = the rest. The sample as a whole holds a higher share of actives than the screen did.

The assay deals with 1-phosphatidylinositol 4,5-bisphosphate phosphodiesterase gamma-1 (Homo sapiens) (UniProt P19174). Nature of the assay: blockers of human PLCG1 activity – biochemical, fluorescence, purified enzyme, primary screen (AID 720700). Conditions: purified PLC-gamma1, fluorogenic substrate, at 12.2 µM, hits give high values.
Chain of 1-phosphatidylinositol 4,5-bisphosphate phosphodiesterase gamma-1 (Homo sapiens) (P19174 whole entry, looked up): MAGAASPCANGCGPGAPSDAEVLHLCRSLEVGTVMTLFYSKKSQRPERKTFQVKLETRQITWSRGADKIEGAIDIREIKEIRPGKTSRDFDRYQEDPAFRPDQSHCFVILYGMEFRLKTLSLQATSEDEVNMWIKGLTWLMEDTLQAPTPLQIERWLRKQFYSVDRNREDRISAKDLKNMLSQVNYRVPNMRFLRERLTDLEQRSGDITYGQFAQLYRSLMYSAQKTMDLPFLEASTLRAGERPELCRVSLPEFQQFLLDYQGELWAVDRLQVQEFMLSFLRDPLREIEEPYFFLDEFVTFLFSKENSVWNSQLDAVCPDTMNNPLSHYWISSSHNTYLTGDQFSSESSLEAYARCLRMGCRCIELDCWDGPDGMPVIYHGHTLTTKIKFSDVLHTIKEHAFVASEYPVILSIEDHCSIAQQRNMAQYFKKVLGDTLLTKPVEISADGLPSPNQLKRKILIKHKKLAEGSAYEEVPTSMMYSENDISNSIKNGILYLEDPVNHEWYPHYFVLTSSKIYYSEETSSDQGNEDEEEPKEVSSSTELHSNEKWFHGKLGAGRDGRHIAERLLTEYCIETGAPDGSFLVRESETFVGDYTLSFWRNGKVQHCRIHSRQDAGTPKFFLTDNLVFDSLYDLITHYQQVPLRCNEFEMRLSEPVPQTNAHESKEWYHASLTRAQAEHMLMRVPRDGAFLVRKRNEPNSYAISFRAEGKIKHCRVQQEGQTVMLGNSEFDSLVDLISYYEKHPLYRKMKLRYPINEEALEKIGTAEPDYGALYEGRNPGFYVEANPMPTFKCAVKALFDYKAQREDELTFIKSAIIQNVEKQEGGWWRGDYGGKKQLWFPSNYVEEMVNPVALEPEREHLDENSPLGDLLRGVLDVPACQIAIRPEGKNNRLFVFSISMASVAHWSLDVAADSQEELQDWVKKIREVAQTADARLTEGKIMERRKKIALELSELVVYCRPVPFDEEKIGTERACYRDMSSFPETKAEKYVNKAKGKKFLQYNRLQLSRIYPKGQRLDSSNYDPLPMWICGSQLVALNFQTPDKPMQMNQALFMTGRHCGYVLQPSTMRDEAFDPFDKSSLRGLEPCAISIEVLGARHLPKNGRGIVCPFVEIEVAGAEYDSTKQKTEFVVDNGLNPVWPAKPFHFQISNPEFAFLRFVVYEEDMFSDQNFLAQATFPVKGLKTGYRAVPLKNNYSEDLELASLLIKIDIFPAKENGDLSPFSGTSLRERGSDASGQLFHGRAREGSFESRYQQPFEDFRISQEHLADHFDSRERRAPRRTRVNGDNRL
Turning to `C=CCN1[C@H](CC(C)C)COc2cccc(N3CCCC3)c2S1(=O)=O`, the inhibition was -4.7% (inactive). Take `CCc1ccc(-c2nc(SCC(=O)NC3CCCC3)n[nH]2)cc1`: the inhibition was 9.58% (active). The result for `O=C1NC[C@@H](c2ccccc2)OC(=O)[C@H](Cc2ccc(F)cc2)CC/C=C/C[C@H]1CC(=O)N(CCO)Cc1ccccc1` reads -0.18% (inactive); that for `O=C(NCCc1c[nH]c2ccccc12)OCc1cn(-c2c(F)cccc2F)nn1`, -2.05% (inactive); that for `CCN1CCN(C(=O)c2ccccc2N(C)S(=O)(=O)c2ccc(C)cc2)CC1`, 2.78% (inactive). As to `COc1ccc(N2CC(C(=O)NCCS(=O)(=O)N3CCN(c4ccccc4)CC3)CC2=O)cc1` (stereo not drawn), the inhibition is 4.62% (inactive). Turning to `CCn1c(=O)n2n(c1=O)[C@@]1(C=C3CCCC[C@H]32)N=C(NC(=O)c2ccccc2)N(Cc2ccccc2)[C@H]1Cc1ccccc1`, the inhibition is -12.3% (inactive). In the case of `O=S(=O)(Nc1ccc(Oc2ncccn2)c(Cl)c1)c1ccc(F)cc1`, the inhibition is 9.74% (active). The result for `CC(C)(C)c1ccc(CSc2nnc(-c3cccs3)o2)cc1` reads 0.5% (inactive); that for `CC1=NCCN1S(=O)(=O)c1cccc([N+](=O)[O-])c1`, -1.13% (inactive). With `O=C(CN1CCN(S(=O)(=O)c2ccc(F)cc2)CC1)NC1CC1`, the inhibition is -1.88% (inactive). Next, `C=CCNC(=O)C12CC3CC(C1)CC(C(=O)NCC=C)(C3)C2`: -0.37% (inactive); `Cc1ccc(C2=CCN(C)C(=O)N2c2ccc(Cl)cc2)cc1`: -0.42% (inactive).

As to `O=C(CSc1nnc(-c2ccncc2)n1-c1ccc(Cl)cc1)Nc1ccc(C(=O)O)cc1`, the inhibition was -0.57% (inactive). Regarding `COc1ccc(S(=O)(=O)N2CCC(C(=O)NCCC(=O)Nc3ccccc3OC)CC2)cc1`, the inhibition is 0.77% (inactive).

Regarding `CS(=O)(=O)N(CC(O)Cn1c2ccccc2c2ccccc21)c1cccc2ccccc12` (stereo not drawn), the inhibition was -10.8% (inactive). For `COC(=O)C[C@H]1CC[C@H]2[C@H](COc3ccc(NC(=O)C4CC4)cc3C(=O)N2C)O1`, the inhibition is -1% (inactive). On to `COC(=O)C[C@@H]1CC[C@H]2[C@@H](COc3ccc(NS(=O)(=O)CC(F)(F)F)cc3C(=O)N2C)O1`, for which the inhibition was 0.55% (inactive). Regarding `Cc1ccc(NC(=O)Cc2cccc(F)c2)c(S(=O)(=O)N2CCOCC2)c1`, the inhibition was -42.8% (inactive).

Turning to `COc1cccc(CCNC(=O)COc2cccc3c2OC(C)(C)C3)c1`, the inhibition is 3.51% (inactive).

On to `CC(NCc1ccco1)C(=O)N1CCCCC1` (stereo not drawn), for which the inhibition was -2.37% (inactive).

Consider `Cc1n[nH]c(=O)n1-c1ccc(Oc2ccccc2)cc1`, for which the inhibition is -0.23% (inactive). For `O=C(Nc1cc(F)cc(F)c1)OC1CCC12CCC(c1ccccc1)CC2` (stereo not drawn), the inhibition is 0% (inactive). Take `CN(C)/C=C(/C(=O)c1ccc(Cl)cc1)S(=O)(=O)c1ccccc1`: the inhibition was 11.6% (active). Turning to `CC(=O)c1c(C)[nH]c(C(=O)OCC(=O)Nc2cc(S(=O)(=O)N3CCCCC3)ccc2C)c1C`, the inhibition is 11.4% (active). For the molecule `COc1cccc(C(=O)CC(=O)C(=O)Nc2ccc([N+](=O)[O-])cc2C)c1`, the inhibition is -0.82% (inactive).

With `CN(CC(=O)NC1CCCCC1)S(=O)(=O)c1ccc(Br)s1`, the inhibition was 10.4% (active).

For the molecule `CCOC(=O)[C@]12CCCCC/C=C\1N(Cc1ccc(OC)cc1)C(=O)[C@H]2CC(=O)N1CCOCC1`, the inhibition was -0.42% (inactive). Next, `O=C(NCCCN1CCCCCC1)C1CC(=O)N(C2CCCC2)C1` (stereo not drawn): -1.08% (inactive); `Fc1ccccc1C(c1nnnn1Cc1ccc2c(c1)OCO2)N1CCN(Cc2ccccc2)CC1` (stereo not drawn): 0.65% (inactive); `O=S1(=O)c2c(cccc2N2CCSCC2)Oc2ccccc2CN1Cc1cn(Cc2ccc(F)cc2)nn1`: -5.24% (inactive). Regarding `CC(=O)C1=C(O)C(=O)N(c2ccc(Br)cc2)C1c1ccc([N+](=O)[O-])cc1` (stereo not drawn), the inhibition was 2.17% (inactive). With `COc1cc(NC(=O)COC(=O)c2ccc([N+](=O)[O-])s2)cc(OC)c1OC`, the inhibition was 16.4% (active).

Consider `CC(C)CCn1cnc2c1c(=O)n(CC(=O)NC(N)=O)c(=O)n2Cc1ccccc1`, for which the inhibition is 2.87% (inactive).

As for `COC(=O)C[C@@H]1CC[C@@H]2[C@@H](COc3ccc(NC(=O)Nc4ccc(F)c(F)c4)cc3C(=O)N2C)O1`, the inhibition was 1.9% (inactive). Regarding `CCn1c(SCC(C)=O)nc2sc3c(c2c1=O)CCCC3`, the inhibition was 10.1% (active).

As to `Cc1cccc([C@@H]2[C@@H]3C(=O)N(Cc4ccccc4)C(=O)[C@@H]3[C@]3(Cc4ccc(Cl)cc4)C(=O)N(c4cccc(Cl)c4)C(=O)N23)c1`, the inhibition was 11.3% (active). On to `O=C(NC1CCCCN(Cc2cccc(C(F)(F)F)c2)C1=O)c1ccccc1I` (stereo not drawn), for which the inhibition is -1.03% (inactive). As for `CN(C(=O)c1ccc(NC(=O)Cc2cccc(NC(=O)C3CCN(C(=O)c4ccccc4)CC3)c2)cc1)C1CC1`, the inhibition is 10.7% (active).

Turning to `COc1ccc(C(=O)OCCN(C)C2CN(Cc3cn(Cc4cccc(C)c4)nn3)S(=O)(=O)C2)cc1OC` (stereo not drawn), the inhibition was 3.3% (inactive). For the molecule `CCOc1ccccc1NC(=O)CCN1CCN(S(=O)(=O)c2ccc(OC)cc2)CC1`, the inhibition was 10.4% (active). Next, `O=CN1CCN(C(=O)c2ccc3c(c2)OCO3)CC1`: 0.54% (inactive); `C=CCOc1ccc(Cl)cc1CNCCCN1CCOCC1`: 10.7% (active).

On to `O=C(NCc1ccc(F)cc1F)[C@@H]1CCCN1C(=O)[C@@H]1CCCN1C(=O)c1cccc(Cl)c1`, for which the inhibition is 11% (active). Consider `O=C(c1c[nH]c2ccccc12)N1CCC(Oc2cccnc2)CC1`, for which the inhibition was 5.31% (inactive). Next, `CCC(C)(C)c1ccc(Oc2ccc(NC(=O)COC(=O)C3=COCCO3)cc2)cc1`: 10.1% (active). Take `COCc1cc(C(C)=O)ccc1OC`: the inhibition is 12.2% (active). The result for `COc1cc(NC(=O)C2CCCN(S(=O)(=O)c3ccc(C(C)(C)C)cc3)C2)cc(OC)c1` (stereo not drawn) reads 0.39% (inactive); that for `CCOC(=O)[C@]12CCCCC/C=C\1N(Cc1ccc(OC)cc1)C(=O)[C@H]2CC(=O)NCc1ccc(C)o1`, 0.82% (inactive). In the case of `Cn1c(=O)n(C)c2cc(NS(=O)(=O)c3ccc(F)cc3)ccc21`, the inhibition is 0.25% (inactive). Regarding `O=C(CSc1nnc(-c2ccccn2)n1-c1ccc(Cl)cc1)Nc1ccccc1-c1ccccc1`, the inhibition is 0.96% (inactive). Regarding `COC(=O)[C@]12C[C@H](CC(=O)NCc3cccs3)C(=O)N(CCc3ccc(OC)c(OC)c3)C1=C[C@H](C(C)C)O[C@@H]2C1CC1`, the inhibition is 0.22% (inactive). Next, `CCCC[C@H](C(=O)N(CC)c1ccccc1)[C@@H](O)c1ccc2ccccc2c1`: 2.96% (inactive); `CN1[C@H](Cc2ccccc2)COc2cccc(N3CCSCC3)c2S1(=O)=O`: -5.49% (inactive); `FC(F)(F)c1cnc(Oc2ccccc2-c2nnc(-c3ccc(Cl)cc3)o2)c(Cl)c1`: 12.3% (active). Next, `Cc1ccc(-c2c(C)n([O-])c3c([n+]2=O)CCC3)cc1`: 1.87% (inactive). Take `CS(=O)(=O)c1ccc(Cl)c(NC(=O)COC(=O)c2cccc(S(=O)(=O)N3CCCC3)c2)c1`: the inhibition was 1.69% (inactive). For `C[C@@H]1CN([C@@H](C)CO)C(=O)c2cccc(NC(=O)Nc3cccc4ccccc34)c2O[C@H]1CN(C)S(=O)(=O)c1ccccc1F`, the inhibition was -11.6% (inactive). For `COc1ccc(C(=O)c2c(C)c(CCC#N)n3ccccc23)c(OC)c1`, the inhibition is -3.69% (inactive). As to `Cc1cc(C)n(S(=O)(=O)c2cccc([N+](=O)[O-])c2)n1`, the inhibition was 0.37% (inactive).

On to `CN(C(=O)c1cccc(NC(=O)Cc2cccc(NC(=O)C3CCCN(C(=O)C4CC4)C3)c2)c1)C1CCC1` (stereo not drawn), for which the inhibition was 0.32% (inactive). In the case of `CCOc1ccccc1NC(=O)C12CC3CC(C1)CC(c1ccc(C)cc1)(C3)C2`, the inhibition is 0.03% (inactive). As to `N#Cc1ccccc1OC[C@@H](O)CN1CCC(C(O)(c2ccccc2)c2ccccc2)CC1`, the inhibition is 2.31% (inactive). As for `O=C(OC12CCCN(C1)/C(=C/c1ccccc1)C2)c1ccco1` (stereo not drawn), the inhibition was 6.33% (inactive). As to `COc1ccccc1CCNC(=O)C1CCN(c2nc(C)cc(C)n2)CC1`, the inhibition is -0.02% (inactive). As for `CC(C)(C)OC(=O)NCCc1ccccc1/C=C/S(=O)(=O)NCc1ccc(F)cc1`, the inhibition was -0.15% (inactive).

For the molecule `O=C(c1ccncc1)N1CC[C@H]2[C@H](CCCN2Cc2ccc(F)cc2)C1`, the inhibition is 2.52% (inactive). With `O=C(COc1ccc([N+](=O)[O-])cc1Cl)Nn1cnnc1`, the inhibition is 2.5% (inactive). As for `O=C(NC1CCC1)c1ccc(C#CC2CC2)cn1`, the inhibition was -0.59% (inactive). The result for `CCOC(=O)Nc1ccc(NC(=O)OCC)cc1` reads 11.8% (active); that for `O=C(NCc1cccs1)C1CCCN(S(=O)(=O)c2ccc([N+](=O)[O-])cc2)C1` (stereo not drawn), 3.77% (inactive); that for `N#Cc1c(NC(=O)c2ccc(N3CCOCC3)c([N+](=O)[O-])c2)sc2c1CCCC2`, 3.4% (inactive). `CC(C)CCSc1ncnc2c1oc1nc3c(cc12)COC(C)(C)C3`: the inhibition was 10.6% (active). Next, `O=C(CSc1nc2ccccc2s1)N=Nc1c(O)[nH]c2ccccc12`: -0.8% (inactive); `O=C(c1ccccn1)c1ncc(C(F)(F)F)cc1Cl`: 1.59% (inactive); `CCOC(=O)C1CCN(C(=O)c2cccc(S(=O)(=O)N(CC)c3ccccc3)c2)CC1`: 1.63% (inactive). Turning to `O=C(NCCC1=CCCCC1)C1CCN(S(=O)(=O)c2ccc(Cl)s2)CC1`, the inhibition is -0.14% (inactive). In the case of `C=C(C)C1CC23C(=O)C4(C(=O)c5ccccc5)C[C@@]5(C)CCC(CC2C1(C)C)(C4=O)C35OC` (stereo partly drawn), the inhibition was -0.5% (inactive). For the molecule `O=S(=O)(Nc1ncccn1)c1ccc(NS(=O)(=O)c2cccc(Cl)c2Cl)cc1`, the inhibition is 4.05% (inactive).

With `CC(C)(C)OC(=O)NCc1cc(F)ccc1/C=C/S(=O)(=O)NCCc1ccccc1`, the inhibition is 2.46% (inactive).

On to `COc1ccc(-n2c(SCC(=O)Nc3ccc(C)c(Cl)c3)nc3ccccc3c2=O)cc1`, for which the inhibition was 5.06% (inactive). In the case of `COc1ccc(-c2ccc(CN3C(CC(C)C)C(=O)N(Cc4cn(CC5CCCCC5)nn4)CCS3(=O)=O)cc2)cn1` (stereo not drawn), the inhibition was -1.63% (inactive). Next, `CCC(C)[C@@H](C(=O)OC)N(CCc1cn(Cc2ccccc2)nn1)S(=O)(=O)c1ccccc1Br` (stereo partly drawn): 2.53% (inactive); `CSc1nccc(NC(=O)c2ccc(C(C)(C)C)cc2)n1`: 7.02% (inactive). Next, `CC(C)CSc1nnc(-c2cccnc2)n1Cc1ccccc1`: 0.54% (inactive). Turning to `C=CCOc1ccccc1/C=N/NC(=O)Cc1ccccc1`, the inhibition was 13.9% (active). Consider `CCOc1ccc(S(=O)(=O)NCCC(=O)NCC2CCCO2)cc1` (stereo not drawn), for which the inhibition was 2.41% (inactive). For `COc1ccc(NC(=O)COC(=O)CNC(=O)C2CCCCC2)cc1`, the inhibition was 0.1% (inactive).

Broadly, the inhibition is the drop in the measured response relative to a control, in per cent.

Source of the values: PubChem BioAssay AID720700 (The Scripps Research Institute Molecular Screening Center, 2013).
